Data taken from PubChem BioAssay (NCATS).
Inconclusive results are not listed. Activity calls are given as the source filed them. Unless noted, the call rests on the fitted dose curve.

Tested on: not listed separately
Assay: AP1 Signaling Pathway (AID 357; active means well fitted curve in either direction with a large enough effect, not every such curve was filed as active;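 further: ME-180 reporter cells stimulated with EGF at its EC50 level; on the % scale 0 is the no-effect control and ±100 the full control effect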)
Conditions: ME-180 (cervical carcinoma) AP-1-bla reporter, EGF-induced, beta-lactamase ratio, 5 h; at 7.69 µM (top of the series) unless noted
Outline: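 In this screen, ME-180 cells in Opti-MEM with 0.5% dialyzed FBS received EC50 EGF and compound titrations for 5 h. AP-1 reporter beta-lactamase was detected via CCF4 ratio, giving AC50 for positive and negative modulators.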

Activity change, negative = inhibition, inactive:
COCCn1c(=O)c(-c2cccc(C#N)c2)nc2cnc(Oc3ccc(OC)cc3)nc21 -21.9%
O=c1c(-c2ccccc2)nc2cncnc2n1-c1ccccc1 -10.5%
CN(C)C(=O)c1ccc(-c2nccc(N(C)Cc3ccco3)n2)cc1 -6.22%
CS(=O)(=O)Nc1cccc(-c2cc(NCc3cccs3)ncn2)c1 -14.7%
COc1ccc(-c2nc3cnc(OC)nc3n(C)c2=O)cc1 8.21%
c1ccc(CNc2ncncc2-c2cccnc2)cc1 1.26%
CN(C)c1ncc2nc(-c3cccs3)c(=O)n(-c3ccccc3)c2n1 -9.21%
Cn1c(=O)c(-c2ccc(Cl)cc2)nc2cnc(OCc3ccccc3)nc21 -12.6%
COc1cccc(Cn2c(=O)c(-c3ccc(Cl)cc3)nc3cnc(N4CCN(C)CC4)nc32)c1 17.8%
COc1cccc(Cn2c(=O)c(CCc3ccccc3)nc3cncnc32)c1 -12.1%
Cn1c(=O)c(-c2ccccc2)nc2cnc(Nc3ccccc3)nc21 6.58%
COc1ncc2ncc(=O)n(C3CC3)c2n1 -1.23%
Cc1cnc(CNc2cc(-c3ccccc3C(F)(F)F)ncn2)cn1 3.5%
CN(C)C(=O)c1ccc(-c2cncnc2NCc2cccnc2)cc1 22%
COc1ncc2nc(-c3ccc(F)cc3)c(=O)n(CCc3ccccc3)c2n1 -6.05%
N#Cc1cccc(-c2nccc(-n3ccnc3)n2)c1 10.7%
O=c1c(-c2ccccc2)nc2cnc(Oc3cccc(Cl)c3)nc2n1C1CC1 -15.1%
CNc1nc(-c2cccnc2)nc2ccccc12 14.7%
Cn1cc(-c2nc3cnc(Oc4ccccc4)nc3n(Cc3cccs3)c2=O)c2ccccc21 7.68%
COc1cccc(Cn2c(=O)c(-c3ccc(Cl)cc3)nc3cnc(OC)nc32)c1 -15.4%
c1ccc(CNc2ccnc(-c3ccc4c(c3)OCO4)n2)cc1 -19.4%

Target: Cytochrome P450 1A2 (Homo sapiens) (UniProt P05177)
Sequence (P05177 whole entry, looked up): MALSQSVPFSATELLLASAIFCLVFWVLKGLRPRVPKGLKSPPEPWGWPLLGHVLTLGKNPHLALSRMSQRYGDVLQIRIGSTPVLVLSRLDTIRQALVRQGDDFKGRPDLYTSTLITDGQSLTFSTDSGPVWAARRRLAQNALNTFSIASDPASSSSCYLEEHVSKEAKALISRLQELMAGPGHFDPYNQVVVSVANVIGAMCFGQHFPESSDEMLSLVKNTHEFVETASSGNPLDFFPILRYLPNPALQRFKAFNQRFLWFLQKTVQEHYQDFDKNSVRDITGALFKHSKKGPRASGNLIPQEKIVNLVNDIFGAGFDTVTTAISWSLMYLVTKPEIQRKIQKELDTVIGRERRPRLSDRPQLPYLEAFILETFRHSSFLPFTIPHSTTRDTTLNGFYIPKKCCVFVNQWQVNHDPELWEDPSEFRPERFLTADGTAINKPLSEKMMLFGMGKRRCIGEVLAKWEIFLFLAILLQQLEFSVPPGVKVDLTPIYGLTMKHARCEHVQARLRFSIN
Assay: p450-cyp1a2 (AID 410); further: potency means the concentration at half of the fitted maximal effect;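 on Activity change, negative = inhibition: -100% = full effect of reference inhibitor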
Conditions: recombinant CYP1A2, luciferin-ME demethylation, luminescence; series mostly up to 57 µM; activity change, negative = inhibition: at the top concentration
Outline: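 Human CYP1A2 (20nM) demethylated Luciferin-ME at its Km (100uM) in 100mM KPO4. After 10 min compound preincubation, NADPH regeneration ran the reaction 60 min at room temperature. Luciferin was read by luminescence, normalized to 57 uM furafylline.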

Potency, active:
Cc1nc2cnc(Oc3cccc(Cl)c3)nc2n(C2CC2)c1=O 6.31 µM
COc1ccc(CNc2ccnc(-c3ccc(C(=O)N(C)C)cc3)n2)c(OC)c1 12.6 µM
Clc1ccccc1-c1cc(NCCN2CCOCC2)ncn1 31.6 µM
COc1ccc(CNc2cc(-c3cccnc3)ncn2)c(OC)c1 1.26 µM
CCNc1ncc2nc(-c3ccc(OC)cc3)c(=O)n(CCC#N)c2n1 10 µM
FC(F)(F)c1ccccc1-c1cncnc1NCc1cccnc1 20 µM
COc1ncc2nc(-c3cn(C)c4ccccc34)c(=O)n(C)c2n1 1 µM
CN(C)C(=O)c1ccc(-c2cncnc2NCc2ccccc2)cc1 20 µM
COc1ccc(-n2c(=O)c(CCc3ccccc3)nc3cncnc32)cc1 25.1 µM
Cc1nc2cnc(N(C)C)nc2n(-c2ccccc2)c1=O 2 µM
COc1ccccc1CNc1ncncc1-c1ccc(C(=O)N(C)C)cc1 12.6 µM
COc1ccc(CNc2ncncc2-c2ccccc2C(F)(F)F)c(OC)c1 15.8 µM
COCCn1c(=O)c(-c2cccc(C#N)c2)nc2cnc(N3CCOCC3)nc21 10 µM
CNc1ncncc1-c1ccccc1C 12.6 µM
O=c1cnc2cnc(Oc3ccccc3)nc2n1C1CC1 7.94 µM
COCCn1c(=O)c(-c2cccc(C#N)c2)nc2cnc(Oc3ccc(OC)cc3)nc21 12.6 µM
O=c1c(-c2ccccc2)nc2cncnc2n1-c1ccccc1 5.01 µM
CN(C)C(=O)c1ccc(-c2nccc(N(C)Cc3ccco3)n2)cc1 12.6 µM
COc1c(O)cc2oc3cc(O)c(CC=C(C)C)c(O)c3c(=O)c2c1CC=C(C)C 31.6 µM
CS(=O)(=O)Nc1cccc(-c2cc(NCc3cccs3)ncn2)c1 6.31 µM
COc1ccc(-c2nc3cnc(OC)nc3n(C)c2=O)cc1 2.51 µM
c1ccc(CNc2ncncc2-c2cccnc2)cc1 2.51 µM
CN(C)c1ncc2nc(-c3cccs3)c(=O)n(-c3ccccc3)c2n1 31.6 µM
Cn1c(=O)c(-c2ccc(Cl)cc2)nc2cnc(OCc3ccccc3)nc21 0.794 µM
COc1cccc(Cn2c(=O)c(CCc3ccccc3)nc3cncnc32)c1 12.6 µM
Cn1c(=O)c(-c2ccccc2)nc2cnc(Nc3ccccc3)nc21 15.8 µM
COc1ncc2ncc(=O)n(C3CC3)c2n1 10 µM
Cc1cnc(CNc2cc(-c3ccccc3C(F)(F)F)ncn2)cn1 25.1 µM
CN(C)C(=O)c1ccc(-c2cncnc2NCc2cccnc2)cc1 5.01 µM
COc1ncc2nc(-c3ccc(F)cc3)c(=O)n(CCc3ccccc3)c2n1 0.398 µM
N#Cc1cccc(-c2nccc(-n3ccnc3)n2)c1 0.2 µM
O=c1c(-c2ccccc2)nc2cnc(Oc3cccc(Cl)c3)nc2n1C1CC1 1.58 µM
CNc1nc(-c2cccnc2)nc2ccccc12 0.1 µM
Cn1cc(-c2nc3cnc(Oc4ccccc4)nc3n(Cc3cccs3)c2=O)c2ccccc21 3.16 µM
COc1cccc(Cn2c(=O)c(-c3ccc(Cl)cc3)nc3cnc(OC)nc32)c1 3.98 µM
c1ccc(CNc2ccnc(-c3ccc4c(c3)OCO4)n2)cc1 0.398 µM

Activity change, negative = inhibition, inactive:
CNc1ncncc1-c1ccccc1C(F)(F)F -17.8%
CC(=O)NCCNc1nc(-c2ccc(C(=O)N(C)C)cc2)nc2ccccc12 -16.8%
COc1cccc(Cn2c(=O)c(-c3ccc(Cl)cc3)nc3cnc(N4CCN(C)CC4)nc32)c1 -16.3%
